Results on seven compounds are retold here after PubChem BioAssay (Tox21).

Assay [1] can be described thus: qHTS assay to identify small molecule antagonists of the estrogen related receptor (ERR) signaling pathway from Tox21 library - cell viability counter screen (AID 1224834). Also: nearly all actives have a fitted effect of over 30% in size. A digest of the protocol:
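Cytotoxicity of test substances is gauged in the same ERR cells used for the antagonist screen, after 17.5 h of compound treatment at 37 C, by CellTiter-Fluor fluorescence measured after 30 min.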

In assay [2] the target is Luciferin 4-monooxygenase (Photinus pyralis) (UniProt P08659). Briefly: qHTS assay to identify small molecule inhibitors of firefly luciferase (AID 1224835). Also: nearly all actives have a fitted effect of over 25% in size. Also: potency is read from the fitted curve at half-maximal effect. A digest of the protocol: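 Quantitative HTS format; KM concentrations of both substrates. Purified P. pyralis FLuc activity quantified from luminescence images.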
Chain of Luciferin 4-monooxygenase (Photinus pyralis) (P08659 whole entry, looked up): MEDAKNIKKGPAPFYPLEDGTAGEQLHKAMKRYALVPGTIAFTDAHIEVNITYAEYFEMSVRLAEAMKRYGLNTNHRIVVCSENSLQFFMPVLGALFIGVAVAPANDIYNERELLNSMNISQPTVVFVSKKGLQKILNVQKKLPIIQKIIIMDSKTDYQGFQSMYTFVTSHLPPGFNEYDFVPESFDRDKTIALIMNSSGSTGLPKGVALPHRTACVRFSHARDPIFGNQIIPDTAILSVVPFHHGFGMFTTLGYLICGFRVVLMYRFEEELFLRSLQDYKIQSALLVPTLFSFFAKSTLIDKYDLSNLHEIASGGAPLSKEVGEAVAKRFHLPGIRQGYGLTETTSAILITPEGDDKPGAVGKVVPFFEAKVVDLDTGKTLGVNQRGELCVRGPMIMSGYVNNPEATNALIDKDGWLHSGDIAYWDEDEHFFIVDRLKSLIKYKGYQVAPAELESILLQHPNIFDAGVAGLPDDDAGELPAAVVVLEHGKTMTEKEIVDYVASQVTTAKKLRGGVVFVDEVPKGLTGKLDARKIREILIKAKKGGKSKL
Assay [3] can be described thus: qHTS assay to identify small molecule agonists of the constitutive androstane receptor (CAR) signaling pathway - cell viability counter screen (AID 1224836). Also: nearly all actives have a fitted effect of over 45% in size. A digest of the protocol:
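HepG2-CYP2B6-hCAR, 2500 cells/well, 4 h pre-incubation; cpd 15 conc + PK11195 0.75 uM final; 23 h, 37 C/5% CO2; CellTiter-Fluor, fluorescence.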

The nature of assay [4]: qHTS assay to identify small molecule antagonists of the constitutive androstane receptor (CAR) signaling pathway - cell viability counter screen (AID 1224837). Also: nearly all actives have a fitted effect of over 45% in size. A digest of the protocol: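 Multiplexed cytotoxicity read-out for the CAR antagonist screen: double-stable HepG2-CYP2B6-hCAR cells co-treated with 50 nM CITCO (final) and compound over 15 concentrations, incubated 23 hr, then assessed by CellTiter-Fluor fluorescence.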

In assay [5] the target is Nuclear receptor subfamily 1 group I member 3 (Homo sapiens) (UniProt Q14994). Briefly: qHTS assay to identify small molecule antagonists of the constitutive androstane receptor (CAR) signaling pathway (AID 1224838). Also: nearly all actives have a fitted effect of over 40% in size. A digest of the protocol: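 Compounds were titrated across 15 concentrations onto HepG2 cells double-stably expressing hCAR and a CYP2B6-2.2kb reporter, together with 50 nM CITCO (final). After 24 h at 37 C, luciferase activity was measured by luminescence.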
Chain of Nuclear receptor subfamily 1 group I member 3 (Homo sapiens) (Q14994 whole entry, looked up): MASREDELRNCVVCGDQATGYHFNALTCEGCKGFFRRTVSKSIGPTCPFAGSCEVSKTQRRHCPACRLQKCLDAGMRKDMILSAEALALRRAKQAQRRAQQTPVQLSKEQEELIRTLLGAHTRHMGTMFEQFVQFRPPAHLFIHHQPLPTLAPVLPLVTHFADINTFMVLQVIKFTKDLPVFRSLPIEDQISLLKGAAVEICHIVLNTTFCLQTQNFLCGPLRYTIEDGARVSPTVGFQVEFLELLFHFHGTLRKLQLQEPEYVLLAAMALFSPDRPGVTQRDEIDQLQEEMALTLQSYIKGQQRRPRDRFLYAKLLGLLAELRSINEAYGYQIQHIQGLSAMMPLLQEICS

For assay [6] the target is unchanged. Briefly: qHTS assay to identify small molecule agonists of the constitutive androstane receptor (CAR) signaling pathway (AID 1224839). Also: nearly all actives have a fitted effect of over 15% in size. Also: potency is read from the fitted curve at half-maximal effect. The procedure, abridged:
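HepG2-CYP2B6-hCAR cells, 2500/well, 4 h pre-incubation; compounds 15 conc.; PK11195 0.75 uM final; 24 h, 37 C/5% CO2; ONE-Glo luciferase read.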

Assay [7] can be described thus: qHTS assay to identify small molecule antagonists of the estrogen related receptor signaling pathway with the pleiotropic PPARgamma coactivator (PGC) from Tox21 10K library - cell viability counter screen (AID 1224840; active = well fitted cell-killing curve with a large enough effect in the repeat runs, not every such curve was filed as active; also: nearly all actives have a fitted effect of over 40% in size). The procedure, abridged:
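Step one, plate 2,000 PGC/ERR cells per well; step two, incubate 6 h at 37 C/5% CO2; step three, pin-transfer compounds; step four, incubate 17.5 h; step five, add CellTiter-Fluor and read fluorescence after 30 min.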

Assay [8] can be described thus: qHTS assay to identify small molecule antagonists of the estrogen related receptor signaling pathway with the pleiotropic PPARgamma coactivator (PGC) from Tox21 10K library (AID 1224841; call rule not given here; also: actives are mostly falling curves and most rising ones were filed inactive; nearly all actives have a fitted effect of over 50% in size). A digest of the protocol:
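Antagonism in this quantitative HTS is taken from loss of luciferase signal in PGC/ERR cells. Cells (2,000/well) are treated with compounds in DMSO after a 6 h settling period and read by One-Glo luminescence after 18 h.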

Assay [9] can be described thus: qHTS assay to identify small molecule agonists of the estrogen related receptor signaling pathway with the pleiotropic PPARgamma coactivator (PGC) from Tox21 10K library (AID 1224842). Also: nearly all actives have a fitted effect of over 15% in size. A digest of the protocol:
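PGC/ERR reporter cells (NTP line) were seeded 2,000 per well, rested 6 h at 37 C/5% CO2, then pin-dosed with compounds in DMSO for 18 h at 37 C; luciferase read by One-Glo luminescence after 30 min at room temperature.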

Assay [10] has as its target Thyrotropin receptor (Homo sapiens) (UniProt P16473). Put plainly: qHTS assay to identify small molecule agonists of the thyroid stimulating hormone receptor (TSHR) signaling pathway (AID 1224843; calls by dose curve; also: nearly all actives have a fitted effect of over 45% in size; also: potency is read from the fitted curve at half-maximal effect). A digest of the protocol: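 Cell line HEK293 with TSHR; density 800/well. Exposure 30 min RT. Readout HTRF cAMP (cAMP-d2/anti-cAMP-cryptate), 1 h RT before reading.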
Assay [11] in a line: qHTS assay to identify small molecule agonists of the hypoxia (HIF-1) signaling pathway - cell viability counter screen (AID 1224844; calls by dose curve; also: nearly all actives have a fitted effect of over 50% in size). The procedure, abridged:
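Tox21 10K compounds were added to HRE-bla ME-180 cells (0.5% dialyzed FBS) and incubated 17 hrs at 37C; ATP-based CellTiter-Glo luminescence then reported cell viability in the same wells.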

Assay [12] is described as follows: qHTS assay to identify small molecule agonists of H2AX (AID 1224845; active = well fitted activation curve with a large enough effect in the signal ratio in the repeat runs, not every such curve was filed as active; the % refers to the signal ratio). The procedure, abridged:
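Wild-type CHO-K1 cells plated overnight, then exposed 3 hr at 37C to compounds at 15 concentrations (0.76% DMSO). Lysed, then HTRF anti-pH2AX(S139)-cryptate/anti-H2AX-d2 detection after 24 hr at room temperature; emissions 665 and 620 nm.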

A short description of assay [13]: qHTS assay to identify small molecule agonists of the hypoxia (HIF-1) signaling pathway (AID 1224846; active = well fitted activation curve with a large enough effect in the signal ratio in the repeat runs, not every such curve was filed as active; the % refers to the signal ratio). The procedure, abridged:
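Steps: seed ME-180 HRE-bla cells (2,000/well, 0.5% dialyzed FBS); incubate 5 hrs at 37C; pin-transfer compounds or DMSO; incubate 17 hrs; add LiveBLAzer B/G substrate CCF4-AM; measure reporter activation by FRET.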

Assay [14] is described as follows: qHTS assay to identify small molecule agonists of H2AX - cell viability counter screen (AID 1224847; calls by dose curve; also: nearly all actives have a fitted effect of over 30% in size; also: potency is read from the fitted curve at half-maximal effect). A digest of the protocol: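 Cells plated first: CHO-K1, 1000 per well in 10% FBS medium, incubated overnight at 37C. Then 15-point compound titration added (final DMSO 0.76%) for 3 hr. Finally CellTiter-Glo added and luminescence read.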
Assay [15] in a line: qHTS assay to identify small molecule antagonists of the estrogen related receptor (ERR) signaling pathway from Tox21 library (AID 1224848). Also: nearly all actives have a fitted effect of over 50% in size. Also: potency is read from the fitted curve at half-maximal effect. The procedure, abridged: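 Screening used an ERR reporter line supplied by NTP, exposed for 18 h at 37 C to library compounds delivered in DMSO. Signal was luciferase luminescence developed with ONE-Glo at room temperature for 30 min.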

The nature of assay [16]: qHTS assay to identify small molecule agonists of the estrogen related receptor (ERR) signaling pathway from Tox21 library (AID 1224849; calls by dose curve; also: nearly all actives have a fitted effect of over 15% in size). The note with it: ERR reporter cell line, ONE-Glo luciferase, 18 h; at 92.4 µM (top of the series) unless noted. A digest of the protocol: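 Agonist signal is luciferase luminescence from an ERR reporter cell line treated 18 h at 37 C with DMSO-dissolved compounds, read 30 min after ONE-Glo addition at room temperature.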

Assay [17] in a line: qHTS RealTime-Glo MT Cell Viability Assay in HepG2 cells - 24 hour (AID 1224867). Also: nearly all actives have a fitted effect of over 50% in size. The procedure, abridged:
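HepG2 cells (600/well) were dispensed with RealTime-Glo reagents, incubated 5 h at 37 °C, then treated with compounds in DMSO for up to 40 h. Nonlytic NanoLuc luminescence reflecting viable cells was read at each stated time point.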

Assay [18] can be described thus: qHTS RealTime-Glo MT Cell Viability Assay in HEK293 cells - 32 hour (AID 1224868). Also: nearly all actives have a fitted effect of over 50% in size. Also: potency is read from the fitted curve at half-maximal effect. The procedure, abridged:
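HEK293 cells seeded with NanoLuc/prosubstrate reagent, rested 5 h at 37 C, then dosed and kept at 37 C up to 40 h. Nonlytic real-time luminescence from viable cells read at 0, 8, 16, 24, 32 and 40 h.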

A short description of assay [19]: A CellTox Green Cytotoxicity Assay to monitor cytotoxicity in HEK293 cells - 0 hour (AID 1224869). Also: nearly all actives have a fitted effect of over 50% in size. The procedure, abridged: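 Cytotoxicity was tracked continuously in HEK293 cells by a DNA-binding dye excluded from viable cells. Compounds were transferred in DMSO 5 h after seeding; fluorescence was recorded at intervals up to 40 h.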
A short description of assay [20]: qHTS RealTime-Glo MT Cell Viability Assay in HepG2 cells - 40 hour (AID 1224870). Also: nearly all actives have a fitted effect of over 50% in size. A digest of the protocol:
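HepG2 cells mixed with RealTime-Glo MT reagents (NanoLuc plus cell-permeant prosubstrate) were seeded at 600 cells/well, incubated 5 h at 37 C/5% CO2, then pinned with compounds in DMSO; nonlytic luminescence tracked viability during 40 h treatment.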

Values without a mark were called inactive. Inconclusive results are not listed. The source made the active and inactive calls. Unless noted, calls follow the shape of the dose curve; as a rule, active = well fitted curve in the direction sought with a large enough effect in the repeat runs; inconclusive = weak or mixed curves; inactive = no such curve, though single readings can be large; an effect the other way counts as inactive or inconclusive.
% is scaled to controls: 0 for no effect and ±100 for the full control effect.

Chain of Thyrotropin receptor (Homo sapiens) (P16473 whole entry, looked up): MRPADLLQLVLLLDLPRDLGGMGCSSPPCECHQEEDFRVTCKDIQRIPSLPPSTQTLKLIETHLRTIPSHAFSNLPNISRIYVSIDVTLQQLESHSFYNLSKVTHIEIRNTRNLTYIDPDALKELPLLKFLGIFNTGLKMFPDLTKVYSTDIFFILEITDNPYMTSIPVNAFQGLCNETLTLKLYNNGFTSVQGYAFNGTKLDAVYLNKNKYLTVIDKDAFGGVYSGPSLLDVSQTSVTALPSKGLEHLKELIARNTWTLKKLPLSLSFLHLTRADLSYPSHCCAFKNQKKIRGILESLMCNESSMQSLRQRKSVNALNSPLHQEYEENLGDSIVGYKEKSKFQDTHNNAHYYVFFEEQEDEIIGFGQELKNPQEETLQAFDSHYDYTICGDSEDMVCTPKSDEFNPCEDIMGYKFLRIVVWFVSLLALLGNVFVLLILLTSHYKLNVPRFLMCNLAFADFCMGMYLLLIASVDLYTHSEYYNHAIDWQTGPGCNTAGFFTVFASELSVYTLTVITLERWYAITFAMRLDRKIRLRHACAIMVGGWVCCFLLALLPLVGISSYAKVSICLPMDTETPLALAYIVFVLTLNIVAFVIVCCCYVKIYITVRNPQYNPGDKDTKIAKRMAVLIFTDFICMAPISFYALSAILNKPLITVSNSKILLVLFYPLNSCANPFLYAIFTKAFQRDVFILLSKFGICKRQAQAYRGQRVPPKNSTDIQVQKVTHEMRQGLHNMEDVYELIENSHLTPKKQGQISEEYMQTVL

For `CC1(C)C(=O)N(Br)C(=O)N1Cl`, the Potency entry in assay [1], in [2], in assay [3], in assay [4], in assay [5] and in assay [6] was “inactive” in each case. Also, the Potency entry in assay [7], in assay [8], in assay [9], in assay [10], in assay [11] and in assay [12] was “inactive” each time. Also, the Potency entry in [14], in assay [15], in assay [17], in [18], in assay [19] and in assay [20] was “inactive” throughout. Besides, in assay [13], the outcome was inactive. The activity change, positive = activation in assay [16] was 1.48%.

For the compound `CN(C)C(=O)Nc1ccc(Oc2ccc(Cl)cc2)cc1`, the Potency entry in assay [1], in assay [3], in [4], in [5], in [7] and in assay [9] was “inactive” throughout. Also, the Potency entry in [11], in [12], in [17] and in assay [20] was “inactive” each time. Further, the Potency in assay [2] is 63.3 µM (active); in assay [6], 30.6 µM (active); in [14], 89.8 µM (active); in [15], 13.7 µM (active); in assay [18] it was 38.9 µM (active). The result in assay [13] was inactive. Further, the activity change, positive = activation in [16] is -44.7%.

With `O=[N+]([O-])c1cccc(S(=O)(=O)NCCNS(=O)(=O)c2cccc([N+](=O)[O-])c2)c1`, the Potency entry in assay [1], in [2], in [3], in assay [4], in [5] and in [6] was “inactive” each time. The Potency result in assay [7], in assay [8], in [9], in assay [11], in [12] and in assay [14] was “inactive” throughout. Also, the Potency result in assay [15], in assay [17], in assay [18], in assay [19] and in [20] was “inactive” in each case. Also, the outcome in [13] was inactive. The activity change, positive = activation in assay [16] was -12.7% [at 42.5 µM].

On to `NC(=O)Nc1ccc(Cl)c(Cl)c1`, for which the Potency entry in assay [1], in [2], in assay [3], in assay [4], in assay [5] and in assay [6] was “inactive” throughout. The Potency entry in [7], in assay [8], in [9], in assay [11], in assay [14] and in assay [15] was “inactive” in each case. For the same compound, the Potency result in assay [19] and in assay [20] was “inactive” in each case. Further, the result in assay [13] was inactive. Moreover, in assay [16], the activity change, positive = activation is 4.97%.

For the compound `CC1CC(=O)NN=C1c1ccc(NCC(C)(C)NCC(O)COc2cc(Cl)ccc2C#N)cc1` (centres undefined), the Potency result in [1], in assay [2], in assay [3], in assay [4], in assay [5] and in assay [6] was “inactive” in each case. In addition, the Potency entry in assay [7], in assay [8], in [9], in assay [12], in assay [14] and in assay [17] was “inactive” each time. Also, the Potency entry in assay [19] and in assay [20] was “inactive” each time. Also, the Potency in assay [10] was 1.19 µM (active). In assay [13], the compound was classed as inactive. Besides, in [16], the activity change, positive = activation was -15% [at 42.5 µM].

For the compound `CC(=O)OCC(=O)[C@H]1CC[C@H]2[C@@H]3CCC4=CC(=O)CC[C@]4(C)[C@H]3CC[C@]12C`, the Potency entry in assay [1], in assay [2], in assay [3], in [4], in assay [5] and in [6] was “inactive” throughout. Moreover, the Potency result in [7], in assay [8], in assay [9], in assay [10], in assay [11] and in assay [12] was “inactive” each time. Also, the Potency entry in assay [17], in assay [19] and in assay [20] was “inactive” each time. Further, the result in [13] was inactive. In addition, the Potency in assay [15] is 21.1 µM (active). Also, the activity change, positive = activation in assay [16] is -35.1% [at 42.5 µM].

`CCCOc1ccc(S(=O)(=O)N2CCN(CC)CC2)cc1-c1nc2c(CC)n(Cc3ccccn3)nc2c(=O)[nH]1`: the Potency entry in assay [1], in assay [2], in [3], in assay [4], in assay [5] and in assay [6] was “inactive” each time. In addition, the Potency result in assay [7], in [8], in assay [9], in assay [10], in assay [11] and in assay [12] was “inactive” throughout. Besides, the Potency entry in assay [17], in assay [19] and in assay [20] was “inactive” in each case. In addition, in assay [13], the outcome was inactive. Further, the activity change, positive = activation in assay [16] is -21.4%.
